Records with an inconclusive call do not appear. Active and inactive are the calls of the source. Unless noted, the call rests on the fitted dose curve; in most records, active means well fitted curve in the direction sought with a large enough effect; inconclusive means small, poorly fitted or top-dose-only effect, or another doubt; inactive means no such curve, though single readings can be large; an effect the other way counts as inactive or inconclusive.
Legend:
[1] = molecular target: Lysosomal acid glucosylceramidase (Homo sapiens) (UniProt P04062); experiment: Glucocerebrosidase-p2 (AID 348; in the data active means potency below about 10 µM; further: potency means the concentration at half of the fitted maximal effect); conditions: purified GBA, blue fluorogenic substrate, 40 min
Lysosomal acid glucosylceramidase (Homo sapiens), sequence (P04062 whole entry, looked up): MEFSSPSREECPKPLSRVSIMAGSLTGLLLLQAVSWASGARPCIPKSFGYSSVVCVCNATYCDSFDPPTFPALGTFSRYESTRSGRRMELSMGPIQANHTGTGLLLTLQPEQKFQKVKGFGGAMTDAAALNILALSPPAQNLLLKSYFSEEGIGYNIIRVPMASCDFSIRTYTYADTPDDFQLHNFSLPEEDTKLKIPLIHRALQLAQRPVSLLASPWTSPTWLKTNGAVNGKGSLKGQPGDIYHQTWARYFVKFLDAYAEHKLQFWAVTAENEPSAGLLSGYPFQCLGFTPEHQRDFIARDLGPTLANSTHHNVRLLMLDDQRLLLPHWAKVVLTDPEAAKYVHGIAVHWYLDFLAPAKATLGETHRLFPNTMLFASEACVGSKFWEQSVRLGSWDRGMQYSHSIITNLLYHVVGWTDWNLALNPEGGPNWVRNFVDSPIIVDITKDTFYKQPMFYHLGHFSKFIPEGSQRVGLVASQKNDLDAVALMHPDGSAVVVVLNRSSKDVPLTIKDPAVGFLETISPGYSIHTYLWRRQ
Summary of the method: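 Normal human glucocerebrosidase (0.2 nM) with blue fluorogenic substrate (80 uM final) in citrate/phosphate pH 5.9 with 10mM sodium taurocholate, 0.01% tween-20; 40 min RT, NaOH/glycine stop; fluorescence Ex 365/Em 440; AC50 from a titration from 0.6 nM upwards.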

[2] = AP1 Signaling Pathway (AID 357; active means well fitted curve in either direction with a large enough effect, not every such curve was filed as active;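 further: ME-180 reporter cells stimulated with EGF at its EC50 level; on the % scale 0 is the no-effect control and ±100 the full control effect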); conditions: ME-180 AP-1-bla reporter, EGF-induced, beta-lactamase ratio, 5 h; at 7.69 µM (top of the series) unless noted
Summary of the method: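 Cells are seeded overnight, exposed to compound titrations and an EC50 level of EGF for 5 hours at 37 °C, then loaded with CCF4 dye for 2.5 hours. Beta-lactamase activity under the AP-1 element is read as a blue/green ratio.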

[3] = NFAT Signaling Pathway (AID 444; active means well fitted curve in either direction with a large enough effect, not every such curve was filed as active;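 further: carbachol stimulus at about its EC50 of 1 µM final; on the % scale 0 is the no-effect control and ±100 the full control effect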); conditions: Jurkat NFAT-bla M1, carbachol, beta-lactamase ratio, 5 h; at 7.69 µM (top of the series) unless noted
Summary of the method: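 Read-out: CCF4 FRET ratio (460 nm/530 nm) after 1 h RT dye loading, used for %activity and AC50 from titration series. Cells: Jurkat NFAT-β-lactamase/M1 line, treated with compound plus 1 uM carbachol for 5 h, 37 °C.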

[4] = Stat Signaling Pathway (AID 446; active means well fitted curve in either direction with a large enough effect, not every such curve was filed as active;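 further: ME-180 cervical cancer cells given 40 pM IL-6 alongside compound; SIE-controlled beta-lactamase reporter measured as 460/530 nm FRET emission ratio; on the % scale 0 is the no-effect control and ±100 the full control effect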); conditions: ME-180 SIE beta-lactamase reporter, IL-6 stimulated, 5 h; at 7.69 µM (top of the series) unless noted
Summary of the method: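 Emission at 460 and 530 nm (excitation 405 nm) reports SIE-controlled beta-lactamase in ME-180 cells. Cells received compound with 40 pM IL-6 for 5 hrs at 37 C; data scaled between 300 pM IL-6 and 125 nM JAK-inhibitor controls.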

[5] = molecular target: Glucocorticoid receptor (Homo sapiens) (UniProt P04150); experiment: GR-GFP Redistribution (AID 450;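 active means compounds whose dose series gives a full or clear partial fitted curve of increased nuclear translocation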; further: potency means the concentration at half of the fitted maximal effect); conditions: U2OS GR-GFP nuclear translocation, laser cytometry, 2 h
Glucocorticoid receptor (Homo sapiens), sequence (P04150 whole entry, looked up, the tested form may be a part): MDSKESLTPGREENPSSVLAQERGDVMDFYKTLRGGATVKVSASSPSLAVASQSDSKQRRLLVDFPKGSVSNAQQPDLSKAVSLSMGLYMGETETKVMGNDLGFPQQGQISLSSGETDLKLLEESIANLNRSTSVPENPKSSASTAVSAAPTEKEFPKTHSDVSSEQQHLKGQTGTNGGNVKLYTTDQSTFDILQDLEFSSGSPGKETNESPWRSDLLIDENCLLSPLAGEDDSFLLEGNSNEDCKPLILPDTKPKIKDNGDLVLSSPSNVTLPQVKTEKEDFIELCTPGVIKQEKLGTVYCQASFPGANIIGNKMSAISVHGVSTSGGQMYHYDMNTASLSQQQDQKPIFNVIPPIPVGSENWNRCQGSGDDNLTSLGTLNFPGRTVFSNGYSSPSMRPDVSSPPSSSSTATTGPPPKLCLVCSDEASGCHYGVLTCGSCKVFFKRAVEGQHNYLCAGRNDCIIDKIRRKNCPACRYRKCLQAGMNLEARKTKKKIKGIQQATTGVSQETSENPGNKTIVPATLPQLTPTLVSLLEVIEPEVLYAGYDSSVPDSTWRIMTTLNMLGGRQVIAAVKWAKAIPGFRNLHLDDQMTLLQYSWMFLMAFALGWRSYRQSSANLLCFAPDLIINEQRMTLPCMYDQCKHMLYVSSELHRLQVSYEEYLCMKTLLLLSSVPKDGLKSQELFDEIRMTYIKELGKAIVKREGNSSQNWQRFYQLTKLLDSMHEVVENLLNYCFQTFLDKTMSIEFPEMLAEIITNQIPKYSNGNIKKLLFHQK

[6] = molecular target: Glucocorticoid receptor (Homo sapiens) (UniProt P04150); experiment: GR-EFC Redistribution (AID 451; calls by dose curve; further: potency means the concentration at half of the fitted maximal effect); conditions: CHO-K1 GR-EFC translocation, beta-gal luminescence, 2 h
Summary of the method: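 Translocation of GR-ED fusion to nuclear EA restores b-gal, read by luminescence after 1 h room-temperature detection. Engineered CHO-K1 biosensor cells, 1,000/well, exposed 2 h at 37 C to titrations up to 46 uM final.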

[7] = molecular target: Mitogen-activated protein kinase 10 (Mus musculus) (UniProt Q61831); experiment: JNK3 AlphaScreen Assay (AID 530; active means well fitted curve in either direction with a large enough effect, not every such curve was filed as active;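 further: kinase came from lysate of stimulated human HepG2 cells; signal reports phosphorylation of biotinylated GST-cJun 1-79 at Ser73 with 10 µM ATP; on the % scale 0 is the no-effect control and ±100 the full control effect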); conditions: JNK3 lysate, c-Jun phosphorylation; series mostly up to 57.1 µM
Summary of the method: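 qHTS titrations with 15 min compound pre-incubation before adding ATP (10 uM final). Read-out: AlphaScreen of Ser73-phosphorylated biotin-GST-cJun using HepG2 lysate JNK3 activated by IL-1β and TNFα.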

[8] = molecular target: 3',5'-cyclic-AMP phosphodiesterase 4B (Homo sapiens) (UniProt Q07343); experiment: qHTS Assay for Inhibitors of PDE-IV (AID 607; active means well fitted activation curve with a large enough effect in the main read-out, with a control signal flat, not every such curve was filed as active; further: % of control where 0% means no effect); conditions: HEK293 ACTOne CNG channel cells, membrane potential fluorescence; series mostly up to 22.9 µM
3',5'-cyclic-AMP phosphodiesterase 4B (Homo sapiens), sequence (Q07343 whole entry, looked up): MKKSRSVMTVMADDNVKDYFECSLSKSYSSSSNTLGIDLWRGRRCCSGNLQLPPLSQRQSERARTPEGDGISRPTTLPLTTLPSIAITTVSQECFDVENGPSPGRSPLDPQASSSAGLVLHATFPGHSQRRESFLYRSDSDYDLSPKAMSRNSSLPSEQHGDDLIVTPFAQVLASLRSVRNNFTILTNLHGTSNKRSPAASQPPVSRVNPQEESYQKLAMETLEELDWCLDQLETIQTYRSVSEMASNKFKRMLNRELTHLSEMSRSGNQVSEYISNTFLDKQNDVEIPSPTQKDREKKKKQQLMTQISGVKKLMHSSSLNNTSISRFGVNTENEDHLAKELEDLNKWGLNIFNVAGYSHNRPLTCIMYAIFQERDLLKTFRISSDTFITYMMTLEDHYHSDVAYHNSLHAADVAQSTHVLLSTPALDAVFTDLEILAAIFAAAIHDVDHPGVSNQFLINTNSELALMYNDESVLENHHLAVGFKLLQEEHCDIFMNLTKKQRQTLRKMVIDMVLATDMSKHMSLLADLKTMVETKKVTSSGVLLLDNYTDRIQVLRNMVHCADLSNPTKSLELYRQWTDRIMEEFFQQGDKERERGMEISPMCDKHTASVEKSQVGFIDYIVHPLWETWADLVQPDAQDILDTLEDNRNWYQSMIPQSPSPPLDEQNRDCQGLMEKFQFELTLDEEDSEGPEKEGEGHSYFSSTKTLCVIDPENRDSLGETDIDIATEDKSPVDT
Summary of the method: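 The readout is membrane depolarisation from a cAMP-sensing CNG channel, detected with a potential dye at ex 535/em 590. Cells were HEK293-derived (endogenous PDE-IV) at 1000 cells/well, titrated up to 22.9 uM final.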

[9] = molecular target: Dual specificity protein kinase CLK4 (Homo sapiens) (UniProt Q9HAZ1); experiment: qHTS Assay for Inhibitors of CDC-like Kinase 4 (Kinase-Glo Assay) (AID 1770); conditions: recombinant Clk4, Kinase-Glo ATP depletion luminescence; series mostly up to 66.7 µM; further: on the % scale 0 is the no-effect control and ±100 the full control effect; nearly all actives have a fitted effect of over 65% in size
Dual specificity protein kinase CLK4 (Homo sapiens), sequence (Q9HAZ1 whole entry, looked up): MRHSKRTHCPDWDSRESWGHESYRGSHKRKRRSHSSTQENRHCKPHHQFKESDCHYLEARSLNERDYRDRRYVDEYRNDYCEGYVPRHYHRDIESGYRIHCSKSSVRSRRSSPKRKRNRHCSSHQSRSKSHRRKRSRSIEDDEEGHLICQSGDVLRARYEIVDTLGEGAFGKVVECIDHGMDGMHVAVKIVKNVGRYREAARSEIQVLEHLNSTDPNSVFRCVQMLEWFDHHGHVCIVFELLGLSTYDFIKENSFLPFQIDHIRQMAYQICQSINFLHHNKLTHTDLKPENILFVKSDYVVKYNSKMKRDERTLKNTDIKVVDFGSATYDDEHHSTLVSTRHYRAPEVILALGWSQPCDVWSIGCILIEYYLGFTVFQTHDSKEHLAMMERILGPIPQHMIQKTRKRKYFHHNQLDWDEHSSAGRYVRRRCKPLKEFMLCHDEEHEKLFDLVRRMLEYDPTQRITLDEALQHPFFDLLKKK
Summary of the method: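 Readout: Kinase-Glo luminescence from ATP left after a 4.5 h room-temperature reaction of 25 nM Clk4 with 100 uM RS peptide and 1 uM ATP (final). Buffer: 25 mM Tris pH 7.5, 10 mM MgCl2.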

[10] = molecular target: Dual specificity protein kinase CLK4 (Homo sapiens) (UniProt Q9HAZ1); experiment: qHTS Assay for Inhibitors of CDC-like Kinase 4 (ADP-Glo Assay) (AID 1771); conditions: recombinant CLK4, ADP-Glo luminescence; series mostly up to 80 µM; further: on the % scale 0 is the no-effect control and ±100 the full control effect; nearly all actives have a fitted effect of over 70% in size
Summary of the method: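 Compounds are pin-transferred onto substrate mix (100 uM RS peptide, 1 uM ATP), then 25 nM Clk4 is added. After 1 hr at room temperature, ADP-Glo reagent runs 45 min, detection reagent 30 min, then luminescence is read.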

[11] = molecular target: Dual specificity protein kinase CLK4 (Homo sapiens) (UniProt Q9HAZ1); experiment: qHTS Assay for Inhibitors of CDC-like Kinase 4 (ADP-FP Assay) (AID 1795); conditions: Transcreener ADP fluorescence polarization; series mostly up to 50 µM;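 further: recombinant human CLK4 phosphorylating RS repeat peptide at 1 µM ATP; on the % scale 0 is the no-effect control and ±100 the full control effect; nearly all actives have a fitted effect of over 60% in size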
Summary of the method: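 FP readout: Orange Transcreener ADP2 tracer (4 nM) plus ADP antibody, read after 30 min at room temperature. Kinase step: 6.25 nM Clk4, 100 uM RS peptide, 1 uM ATP, pH 7.5, 1 h.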

[12] = molecular target: Ubiquitin carboxyl-terminal hydrolase 1 (Homo sapiens) (UniProt O94782); experiment: Inhibitors of USP1/UAF1: Pilot qHTS (AID 504865); conditions: purified USP1/UAF1, Ub-rhodamine cleavage fluorescence; series mostly up to 54.9 µM;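 further: rhodamine fluorescence freed from ubiquitin-rhodamine substrate followed over time; top concentration of the series differs between compounds; on the % scale 0 is the no-effect control and ±100 the full control effect; nearly all actives have a fitted effect of over 35% in size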
Ubiquitin carboxyl-terminal hydrolase 1 (Homo sapiens), sequence (O94782 whole entry, looked up): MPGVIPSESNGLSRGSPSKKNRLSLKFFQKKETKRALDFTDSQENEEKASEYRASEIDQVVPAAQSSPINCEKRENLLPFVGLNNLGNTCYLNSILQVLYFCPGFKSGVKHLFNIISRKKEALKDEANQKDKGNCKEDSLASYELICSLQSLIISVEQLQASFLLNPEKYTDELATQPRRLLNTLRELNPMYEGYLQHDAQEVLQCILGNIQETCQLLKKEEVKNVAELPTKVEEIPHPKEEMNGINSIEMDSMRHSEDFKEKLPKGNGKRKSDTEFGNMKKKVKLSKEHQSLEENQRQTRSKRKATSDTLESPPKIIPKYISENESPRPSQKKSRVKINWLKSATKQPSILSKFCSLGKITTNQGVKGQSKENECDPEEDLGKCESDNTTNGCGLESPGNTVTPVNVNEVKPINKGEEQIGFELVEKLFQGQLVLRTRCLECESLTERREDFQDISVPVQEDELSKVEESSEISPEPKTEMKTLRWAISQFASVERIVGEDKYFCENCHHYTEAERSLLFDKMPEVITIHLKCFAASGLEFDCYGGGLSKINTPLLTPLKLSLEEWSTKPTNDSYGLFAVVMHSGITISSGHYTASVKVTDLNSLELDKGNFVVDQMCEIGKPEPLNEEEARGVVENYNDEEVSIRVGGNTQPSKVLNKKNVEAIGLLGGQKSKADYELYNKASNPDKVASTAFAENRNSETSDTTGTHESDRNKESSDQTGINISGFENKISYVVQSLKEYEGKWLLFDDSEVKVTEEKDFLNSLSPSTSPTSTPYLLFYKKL
Summary of the method: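 1nM USP1/UAF1 + cpd, 15 min RT; start w/ Ub-Rho 150nM final; kinetic FL 480/540 nm, 6 reads q60 s. Buffer 50mM HEPES pH 7.8, 0.5mM EDTA, 1mM TCEP, 0.01% Tween-20, 0.1 mg/ml BSA.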

[13] = Primary qHTS for small molecule stabilizers of the endoplasmic reticulum resident proteome: Secreted ER Calcium Modulated Protein (SERCaMP) assay (AID 1508630); conditions: SH-SY5Y GLuc-SERCaMP (Gaussia luciferase released on ER calcium loss) secretion, thapsigargin, luminescence; series mostly up to 38.4 µM; further: on the % scale 0 is the no-effect control and ±100 the full control effect
Summary of the method: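 The SH-SY5Y reporter protocol was run at 3 concentrations up to 38.3 uM (primary) or 11 concentrations (follow-up): 16 h compound, 100 nM thapsigargin for 4 h, then extracellular luciferase luminescence.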

[14] = qHTS Assay for Identification of Small Molecule Agonists for Hypoxia Response Element Signaling Pathway (AID 914; active means well fitted activation curve with a large enough effect in the signal ratio, with a control signal flat, not every such curve was filed as active; the % refers to the signal ratio; further: % of control where 0% means no effect); conditions: ME-180 (cervical carcinoma) HRE-bla reporter, beta-lactamase ratio, CoCl2, 17 h; activation: hits give high values
Summary of the method: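 Reporter activity (beta-lactamase, CCF4 460nm/530nm ratio) in HRE-bla ME-180 cells is recorded after 17 h compound exposure with EC50 CoCl2 at 37 degrees Celsius. AC50 values come from titration data.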

COc1cccc(Cn2c(=O)c(-c3ccccc3)nc3cncnc32)c1
inactive: Potency [1] > 11.4 µM | activity change, negative = inhibition [2] -16.5% | activity change, negative = inhibition [3] -5.39% | activity, negative = inhibition [4] -11.9% | Potency [5] > 9.22 µM | Potency [6] > 46 µM | Potency [7] | Potency [8] | Potency [9] | Potency [10] | Potency [11] | Potency [12] | outcome [13]

COc1ccc(-c2nc3cnc(OC)nc3n(-c3ccccc3)c2=O)cc1
inactive: Potency [1] > 11.4 µM | activity change, negative = inhibition [2] -6.09% | activity change, negative = inhibition [3] 10.5% | activity, negative = inhibition [4] -1.78% | Potency [5] > 9.22 µM | Potency [6] > 46 µM | Potency [7] | Potency [8] | Potency [9] | Potency [10] | Potency [11] | Potency [12] | outcome [13]

FC(F)(F)c1ccccc1-c1cncnc1-n1ccnc1
inactive: Potency [1] > 11.4 µM | activity change, negative = inhibition [2] -6.84% | activity change, negative = inhibition [3] -7.53% | activity, negative = inhibition [4] 3.29% | Potency [5] > 46 µM | Potency [6] > 46 µM | Potency [7] | Potency [8] | Potency [9] | Potency [10] | Potency [11] | Potency [12] | outcome [13]

CN1CCN(c2cc(-c3ccccc3Cl)ncn2)CC1
inactive: Potency [1] > 11.4 µM | activity change, negative = inhibition [2] -6.42% | activity change, negative = inhibition [3] 3.06% | activity, negative = inhibition [4] -1.39% | Potency [5] > 46 µM | Potency [6] > 46 µM | Potency [7] | Potency [8] | activation [14] 18% | Potency [9] | Potency [10] | Potency [11] | Potency [12] | outcome [13]

O=c1c(-c2ccc(F)cc2)nc2cncnc2n1Cc1ccc(F)cc1
inactive: Potency [1] > 11.4 µM | activity change, negative = inhibition [2] -9.76% | activity change, negative = inhibition [3] -10% | activity, negative = inhibition [4] -2.38% | Potency [5] > 9.22 µM | Potency [6] > 46 µM | Potency [7] | Potency [8] | Potency [9] | Potency [10] | Potency [11] | Potency [12] | outcome [13]

COc1ccc(-c2nc3cnc(N4CCOCC4)nc3n(Cc3cccc(OC)c3)c2=O)cc1
inactive: Potency [1] > 11.4 µM | activity change, negative = inhibition [2] 18.4% | activity change, negative = inhibition [3] 18.6% | Potency [5] > 9.22 µM | Potency [6] > 46 µM | Potency [7] | Potency [8] | Potency [9] | Potency [10] | Potency [11] | Potency [12] | outcome [13]

Source: PubChem BioAssay (NCATS)
